Only some compounds are listed: those with a hit (about 3.5% of all), similar ones and a draw of the others.
MITF inh = human MITF inhibition, primary screen; AlphaScreen MITF homodimerization, bead proximity signal; inhibition, % at 2.6 µM; 0.91% of 650,000 active; in the data active = inhibition above about 50%
GPR151 ag = activates the human receptor GPR151; Q8TDV0; PathHunter beta-arrestin GPR151 cells, luminescence; activation, % at 11.2 µM; 1% of 650,000 active; in the data active = activation above about 4.9%
FBW7 act = activators of human E3 ligase FBW7; Q969H0; AlphaScreen FBW7–phospho-cyclin E peptide binding, activator screen; normalized activity (activation), % at 26.1 µM; AID 1259310; 0.13% of 650,000 active; in the data active = normalized activity above about 1.9%;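 note: purified mutant Fbw7 with reduced substrate affinity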
TEAD-YAP block = TEAD-YAP interaction inhibition | HEK-TIYL cells, TEAD-Gal4/YAP UAS-luciferase luminescence | 1.4% of 640,000 active | inhibition, % at 9.12 µM; in the data active = inhibition above about 32%
A number is an active result.

Screening CC1(C)CC(NC(=O)c2cccc(OC3CCN(C(=O)C4CC4)CC3)c2)CCO1 (stereo not given) returned MITF inh inactive, GPR151 ag inactive, FBW7 act inactive and TEAD-YAP block inactive.
`CCNC(=O)CNS(=O)(=O)c1ccc(I)cc1` gave MITF inh inactive, GPR151 ag inactive, FBW7 act inactive and TEAD-YAP block inactive.
For CCOc1ccccc1NC(=O)C(=O)N/N=C/c1cccc(OC)c1O the results were MITF inh inactive, GPR151 ag inactive, FBW7 act inactive and TEAD-YAP block 79.
C/C(=N\Nc1nc2ccccc2s1)c1ccc(O)cc1 was read as MITF inh inactive, GPR151 ag inactive, FBW7 act inactive and TEAD-YAP block inactive.
COC(=O)c1ccccc1OC(=O)c1ccc2c(c1)C1C=CCC1C(C(=O)O)N2 (stereo not given) was read as MITF inh 68.3, GPR151 ag inactive, FBW7 act inactive and TEAD-YAP block inactive.
CC1CCCCC12NC(=O)N(CC(=O)O)C2=O (stereo not given) was read as MITF inh inactive, GPR151 ag inactive, FBW7 act inactive and TEAD-YAP block inactive.
COc1cc(/C(C)=N/NC(=O)c2n[nH]c3c2CCC3)ccc1O was read as MITF inh inactive, GPR151 ag inactive, FBW7 act inactive and TEAD-YAP block 35.
`CCC(=O)c1ccc(OCC(O)CN2CCN(c3ccccc3OC)CC2)cc1` (stereo not given) gave MITF inh inactive, GPR151 ag inactive, FBW7 act inactive and TEAD-YAP block inactive.
For O=C(O)c1ccccc1C(=O)Nc1ccc(Oc2cccc3ccccc23)cc1 the results were MITF inh inactive, GPR151 ag inactive, FBW7 act inactive and TEAD-YAP block 82.
For CCN1/C(=C/c2ccc3ccccc3[n+]2CC)C=Cc2ccccc21 the results were MITF inh inactive, GPR151 ag inactive, FBW7 act inactive and TEAD-YAP block 88.
c1c2c(cc3sc(N4CCOCC4)nc13)OCCO2 was read as MITF inh inactive, GPR151 ag inactive, FBW7 act inactive and TEAD-YAP block 69.
Screening Cc1nnc(SCC(=O)Nc2ccc(N3CCOCC3)cc2)[nH]c1=O returned MITF inh inactive, GPR151 ag inactive, FBW7 act inactive and TEAD-YAP block inactive.
O=C1CCCN1CCn1cnc2c(Nc3ccccc3)nc(Nc3ccncc3)nc21 was read as MITF inh inactive, GPR151 ag inactive, FBW7 act inactive and TEAD-YAP block inactive.
Screening O=C1OC(c2cc(Cl)ccc2Cl)=N/C1=C\c1ccc(Br)cc1 returned MITF inh inactive, GPR151 ag inactive, FBW7 act inactive and TEAD-YAP block inactive.
Screening Cc1cc(/C=C2\NC(=O)NC2=O)c(C)n1-c1cccc(Cl)c1 returned MITF inh inactive, GPR151 ag inactive, FBW7 act inactive and TEAD-YAP block inactive.
OCCC1CCCCN1c1ccnc2c(-c3cccc4ccccc34)cnn12 (stereo not given) was read as MITF inh inactive, GPR151 ag inactive, FBW7 act inactive and TEAD-YAP block inactive.
CCN1CCN(C(=O)CS(=O)Cc2nc(-c3cccc(C)c3)oc2C)CC1 (stereo not given) was read as MITF inh inactive, GPR151 ag inactive, FBW7 act inactive and TEAD-YAP block inactive.
`Cn1c(Nc2cc(C(=O)NCc3cccc(C(F)(F)F)c3)ccn2)nc2ccccc21` gave MITF inh inactive, GPR151 ag inactive, FBW7 act inactive and TEAD-YAP block 35.
Screening Cc1ncn(-c2ccc(Nc3nccc(Nc4cccc(N)c4)n3)cc2)n1 returned MITF inh inactive, GPR151 ag inactive, FBW7 act inactive and TEAD-YAP block 34.7.
Screening COc1ccc(C2=NN(C(=O)c3cc(OC)c(OC)c(OC)c3)C(c3cccc([N+](=O)[O-])c3)C2)cc1OC (stereo not given) returned MITF inh inactive, GPR151 ag inactive, FBW7 act inactive and TEAD-YAP block 37.
COc1ccc(CN2CCCCCC2)cc1 was read as MITF inh inactive, GPR151 ag inactive, FBW7 act inactive and TEAD-YAP block inactive.
Screening O=C(Oc1c(I)cc(Cl)c2cccnc12)N1CCOCC1 returned MITF inh inactive, GPR151 ag inactive, FBW7 act inactive and TEAD-YAP block inactive.
For CCCNc1nc(N2CCCC2CO)nc2c1ncn2-c1ccsc1 (stereo not given) the results were MITF inh inactive, GPR151 ag inactive, FBW7 act inactive and TEAD-YAP block 37.
`COc1ccc(C(=O)Nc2ccc(OCc3ccccc3)cc2)c(OC)c1` gave MITF inh inactive, GPR151 ag inactive, FBW7 act inactive and TEAD-YAP block 90.
Cc1ccc(NC(=O)CSc2nc3[nH]ncc3c(=O)n2-c2cccc(Cl)c2C)cc1Cl was read as MITF inh inactive, GPR151 ag inactive, FBW7 act inactive and TEAD-YAP block inactive.
`CN(C)CCCN(C(=O)/C=C\c1ccc([N+](=O)[O-])cc1)c1nc2c(F)cccc2s1` gave MITF inh inactive, GPR151 ag inactive, FBW7 act inactive and TEAD-YAP block 76.
NC(=O)C1CCN(c2ncnc3c2c(-c2ccccc2)cn3-c2cccc(C(F)(F)F)c2)CC1 was read as MITF inh inactive, GPR151 ag inactive, FBW7 act inactive and TEAD-YAP block inactive.
Screening CCc1c(C(=O)N/N=C/c2ccc(N(CC)CC)cc2O)nnn1-c1nonc1N returned MITF inh inactive, GPR151 ag inactive, FBW7 act inactive and TEAD-YAP block 41.
`O=S(=O)(NCC1CCCO1)c1ccc(-c2ccc(S(=O)(=O)NCC3CCCO3)cc2)cc1` (stereo not given) gave MITF inh inactive, GPR151 ag inactive, FBW7 act inactive and TEAD-YAP block 52.
For O=C(Nc1ccc2c(c1)CN(C(=O)C1CCOCC1)CC2)c1ccccc1Cl the results were MITF inh inactive, GPR151 ag inactive, FBW7 act inactive and TEAD-YAP block 34.
`Cc1ccc2c(c1)sc1nc(-c3ccccc3)cn12` gave MITF inh inactive, GPR151 ag inactive, FBW7 act 2.4 and TEAD-YAP block 96.
Screening CC(C)(C)NC(=O)C(=O)NNC(=O)COc1ccc2ccccc2c1 returned MITF inh inactive, GPR151 ag inactive, FBW7 act inactive and TEAD-YAP block inactive.
Screening CCc1nnc(NS(=O)(=O)c2ccc(NC(=S)NC(=O)c3ccccc3)cc2)s1 returned MITF inh inactive, GPR151 ag inactive, FBW7 act 2.9 and TEAD-YAP block inactive.
Cc1onc(-c2ccccc2)c1C(=O)Nc1sc2c(c1C#N)CCC(C)C2 (stereo not given) was read as MITF inh inactive, GPR151 ag inactive, FBW7 act inactive and TEAD-YAP block inactive.
`COC(=O)COc1nc2cc(C)ccc2cc1CNC1CCOC1` (stereo not given) gave MITF inh inactive, GPR151 ag inactive, FBW7 act inactive and TEAD-YAP block inactive.
Screening OC(CNCC1CCCCC1)COc1ccccc1 (stereo not given) returned MITF inh inactive, GPR151 ag inactive, FBW7 act inactive and TEAD-YAP block inactive.
For Cc1ccc(C(=O)N(C(=O)c2ccc(C)cc2)c2nc(C)c(C(C)(C)C)s2)cc1 the results were MITF inh inactive, GPR151 ag inactive, FBW7 act inactive and TEAD-YAP block inactive.
For COc1ccc(Nc2nc(C)cc(NCc3cccc(C(F)(F)F)c3)n2)cn1 the results were MITF inh inactive, GPR151 ag inactive, FBW7 act 1.9 and TEAD-YAP block inactive.

Source: PubChem (The Scripps Research Institute Molecular Screening Center)
